Insulin prom inh = inhibitors of insulin promoter-driven GFP, primary screen, imaging, TRM-6 cells (human fetal islet line), eGFP reporter, cell count | reporter expression induced with tamoxifen | inhibition, % at 2 µM | actives 0.9% (n = 130,000) | AID 1273, 2008;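 active means inhibition above the mean plus 3 SD, with well images judged a real hit on visual review, cut at about 60% in these data, passing the limit was not always enough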
Ins promoter up = insulin promoter activators in MIN6 cells, imaging, high-content screening, mouse beta cells | MIN6 insulin promoter-GFP reporter; stronger effect = higher value | z-score at 5 µM | actives 0.3% (n = 190,000) | AID 1625, 2009;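 active means z-score above 3 at 5 µM with at least 500 cells counted in the well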
HMGR II inh = inhibitors of E. faecalis class II HMGR, primary screen, biochemical, Enterococcus faecalis; HMG-CoA reductase (Enterococcus faecalis, mvaE); purified E. faecalis HMGR, NADPH absorbance 340 nm kinetic; inhibition, % at 10 µM; actives 0.41% (n = 190,000); AID 1066, 2008;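 active means inhibition above a set limit, the median over all tested compounds plus 3 SD, cut at about 9.5% in these data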;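 further: enzyme runs in reverse so mevalonate oxidation gives rising NADPH absorbance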
HSV replic up = enhancers of HSV replication in host cells, fold increase, host cell viability. HSV replication augmentation in cells. maximum fold increase. actives 0.005% (n = 220,000). AID 1956, 2009; in the data active means maximum fold increase above about 1.5; tested in PC3 cells
Numbers stand for hits; . = inactive; ? = inconclusive; / = not tested or not shown. An excerpt weighted towards active compounds, which were near 1.1% of everything screened.

SMILES | Insulin prom inh | Ins promoter up | HMGR II inh | HSV replic up
COc1ccc(Cl)cc1-c1nc(SCC(N)=O)n[nH]1 | / | . | / | .
CC1(C)CC(=O)C2=C(C1)OC(N)=C(C#N)C2c1ccccc1 (centres undefined) | / | . | . | .
CC1(C)Cc2c(c(-c3ccccc3Cl)[nH]c(=O)c2C#N)CO1 | . | / | . | .
COc1ccccc1NS(=O)(=O)c1cccc(C(=O)NN=C2CCCCCC2)c1 | . | / | . | .
O=C(NC1(C(F)(F)F)NC(=O)N(c2ccc(F)c(Cl)c2)C1=O)c1ccncc1 (centres undefined) | . | 4.5 | . | .
O=C(COc1cccc(F)c1)N1c2ccccc2Sc2ccccc21 | 78.6 | . | . | .
Cc1ccc(C)c(NNC(N)=S)c1 | . | . | . | .
CN(C)S(=O)(=O)c1ccc(NC(=O)N2CCN(c3cccc(C(F)(F)F)c3)CC2)cc1 | . | . | . | .
C=CCn1c(-c2oc3nc(-c4ccccc4)cc(-c4ccccc4)c3c2N)n[nH]c1=S | / | 5.57 | . | .
Cc1cc(NC(=O)c2ccc3c(c2)OCO3)no1 | 85 | . | . | .
COCCNC(=O)COC(=O)/C=C/c1c(C)nn(Cc2ccc(Cl)cc2Cl)c1Cl | . | . | . | .
COc1ccc(-c2cc(-n3c(C(F)(F)F)nc4ccccc43)n(CCC#N)n2)cc1 | . | . | 13 | .
Cc1c(N=C2Nc3cccc4cccc2c34)c(=O)n(-c2ccccc2)n1C | . | . | . | .
CCN(CC)c1nc2ccccc2[nH]c1=O | / | . | / | .
Cc1ccc(/C=C/c2nc3ccccc3[nH]2)o1 | 71 | . | . | ?
CN(C)c1cccc(C(=O)OCC(=O)Nc2ccccc2Cl)c1 | 75 | . | . | .
NNc1ccc2c(C(F)(F)F)cc(C(F)(F)F)nc2n1 | . | . | . | .
O=C(NC(=S)Nc1ccccc1O)c1ccccc1Cl | / | . | . | .
CC(=Nc1ccc(C)cc1C)c1sc2ccccc2c1O | / | 4 | . | ?
Cc1nc2ccc(NC(=O)N3CCSCC3)cc2nc1C | 77 | . | . | .
Cn1c(=O)c2c(ncn2CC(=O)OCC(=O)Nc2ccccc2)n(C)c1=O | . | . | 10 | .
Cc1ccc(C(=O)NN2C(=O)C3C4C=CC(C5CC45)C3C2=O)cc1 (centres undefined) | . | . | 11 | .
CCOc1nc(NCCO)nc(Nc2ccccc2F)n1 | . | / | . | .
NC(N)=NC(N)=Nc1cccc(Cl)c1 | / | . | / | .
Cc1ccc(NS(=O)(=O)c2cc(NC(=O)c3ccc4c(c3)NC(=O)CS4)ccc2Cl)c(C)c1 | . | . | . | .
SMILES | Insulin prom inh | Ins promoter up | HMGR II inh | HSV replic up
Cc1cc(C)nc(SCSc2nc(C)cc(C)n2)n1 | / | 4.5 | . | .
COc1ccc(-c2n[nH]c3c2C(c2ccc(OC)c(OC)c2)N(c2ccccc2)C3=O)cc1 (centres undefined) | 69.4 | / | . | .
Cc1cc(NCCO)nc(-n2nc(C)cc2C)n1 | 79 | . | . | .
Cc1ccc(Cl)cc1NC(=O)COC(=O)C1CCCC1 | / | . | . | .
C=CCN1C(=O)N/C(=C/c2ccccc2OCC(=O)Nc2ccc(F)cc2)C1=O | . | . | . | .
CCCCC(CCC(=O)NNC(=O)Cc1ccccc1)C(=O)O (centres undefined) | . | . | . | .
COc1ccc(NC(=O)C2=C(C)Nc3nc(CCCO)nn3C2c2ccc(OC)c(OC)c2)cc1 (centres undefined) | / | . | . | .
CCCCOc1ccc(-n2nc(C)cc2C)nn1 | . | . | . | .
Cc1onc(-c2ccccc2Cl)c1C(=O)Nc1ccc(-c2cn3cccnc3n2)cc1 | . | . | . | .
COc1ccccc1-n1cnnc1SCC(=O)N1CC(=O)Nc2ccccc21 | . | / | 9.6 | .
COc1cccc(NC(=O)Cc2ccccc2)c1 | 72.7 | . | . | .
S=C(NCc1cccnc1)Nc1ccc(Oc2ccc(Cl)cc2)cc1 | / | . | / | .
Cc1[nH]nc2c1C(CCc1ccccc1)C(C#N)=C(N)O2 (centres undefined) | / | . | 27.5 | .
O=C(OCCN1C(=O)c2cccc3c(N4CCOCC4)ccc(c23)C1=O)c1ccc(Cl)cc1 | / | . | . | ?
CCOc1cc(N2CCOCC2)c(OCC)cc1NC(C)C(=O)N1CCC(C)CC1 (centres undefined) | / | . | . | .
O=C(c1ccccc1)N1CCCC(c2ccc(Cl)cc2)=N1 | . | . | . | .
COc1ccc(CC2(CO)CCN(Cc3cccn3-c3ccccn3)CC2)cc1 | / | . | . | .
Cc1cc(/C=C2\SC(=S)NC2=O)c(C)n1-c1ccc(O)cc1 | / | 3.7 | / | .
COc1ccc(S(=O)(=O)N(C)C)cc1NC(=O)CSc1nnc(-c2cccnc2)o1 | / | . | 12.7 | .
CCCCCCCCCC(=O)Nc1cccnc1 | / | . | 10 | .
c1ccc(CNc2nc(-c3cccs3)nc3ccccc23)nc1 | 92 | . | . | .
O=C(COC(=O)C12CC3CC(CC(C3)C1)C2)Nc1ncc(Cl)cc1Cl | . | . | . | .
Clc1nc(Cl)nc(NCCC2=CCCCC2)n1 | . | . | . | .
COC(=O)c1c(N2C(=O)Nc3ccccc3N2O)sc2c1CCCC2 | 68.8 | . | . | .
Cc1snc(S(=O)(=O)/C(C#N)=N/Nc2ccc(C(F)(F)F)cc2)c1C#N | 71.4 | . | . | .
SMILES | Insulin prom inh | Ins promoter up | HMGR II inh | HSV replic up
O=C(CC12CC3CC(CC(C3)C1)C2)NCC(c1ccc(F)cc1)N1CCOCC1 (centres undefined) | . | . | . | .
COc1cccc(C(=O)Nc2nc(-c3ccncc3)cs2)c1 | 76 | . | . | .
COc1cc(OC)cc(C(=O)NC(=S)Nc2ccc3c4c(cccc24)CC3)c1 | . | . | . | .
O=C(Nc1c2c(nn1-c1ccc(F)cc1)CS(=O)(=O)C2)c1ccc(S(=O)(=O)N2CCOCC2)cc1 | / | . | . | .
CCSC1=N/C(=C\C=C2/Oc3ccccc3N2CC)C(=O)S1 | / | . | / | ?
COc1ccc(/C=C(\C#N)C(=O)OCC(=O)NC(=O)NCCC(C)C)cc1 | . | / | . | .
O=c1c(N2CCOCC2)c(N2CCOCC2)c1=O | / | 3 | / | .
Cc1ccc(-c2onc3ccc(C4OCCO4)cc23)cc1 | . | . | . | .
Cc1cc(C(=O)COc2ccc3ccc(=O)oc3c2)c(C)n1C | / | . | . | .
COc1ccc(NS(=O)(=O)c2cn(C)c(=O)n(C)c2=O)cc1 | / | . | / | .
Cc1cc(C)n(CC(=O)N2c3ccccc3Sc3ccc(C(F)(F)F)cc32)n1 | ? | . | . | .
O=C1c2cccc3c(N4CCCCC4)ccc(c23)C(=O)N1c1ccc(O)cc1 | / | 6.1 | . | ?
COc1cc(NC(=O)c2cccs2)c(C(=O)OCC(=O)NCc2ccccc2)cc1OC | . | . | . | ?
CCCN(CCC)S(=O)(=O)c1ccc(C(=O)OCCN2C(=O)c3cccc4c(N5CCOCC5)ccc(c34)C2=O)cc1 | . | 6.2 | . | ?
CC(C)NC(=O)CSc1nc2ccccc2n1CC(=O)N(C(C)C)C(C)C | / | . | 23 | .
O=C(O)CCCC(=O)Nc1cccc([N+](=O)[O-])c1 | / | . | . | .
O=[N+]([O-])c1ccc2[nH]nc(-c3ccccc3)c2c1 | . | . | 9.8 | .
CC1=C(C(=O)OCc2ccccc2)C(/C=C/c2ccccc2)NC(=S)N1 (centres undefined) | / | . | 10 | .
C/C(CC(=O)NC1CCCCC1)=N\NC(=O)COc1ccc(C)cc1Br | / | . | 28 | .
CCOc1ccc(NC(=O)c2cnccn2)cc1 | 94.3 | . | . | .
